NOMO-1 viab: STK33 inhibitor candidate reducing NOMO-1 cell viability; NOMO-1 AML viability, CellTiter-Glo luminescence, 72 h; inhibition, % (concentration not given with the values); hit rate 7.5% among 37,000; in the data active means inhibition above about 80%; inconclusive means no clear call, values can overlap the other calls
MITF inhib: MITF inhibition. inhibition, % (no concentration beside the values). AID 2240. TRPM1 promoter luciferase, luminescence, 24 h. hit rate 0.28% among 37,000; in the data active means inhibition above about 85%; inconclusive means no clear call, values can overlap the other calls; inactive means below about 68%;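 further: human melanocyte line stably carrying TRPM1 promoter luciferase reporter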
Shh pathway inh: Sonic Hedgehog pathway inhibition. Shh-LIGHT2 Gli-luciferase reporter, 30 h. inhibition, % (no concentration beside the values). hit rate 2.1% among 22,000. AID 2313;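 active means mean inhibition across valid replicates above about 65%, limit read from the data; inconclusive means mean under the limit, yet half or more replicates past it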;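 further: pathway switched on by Shh-conditioned medium diluted 1 in 25 in low serum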
Numbers without * were called inactive; ? = inconclusive; . = no result given. Only some compounds are listed: those with a hit (about 7.8% of all), similar ones and a draw of the others.

SMILES	NOMO-1 viab	MITF inhib	Shh pathway inh
Cc1ccc(S(=O)(=O)Nc2ccc3c(c2)CC(=O)N([C@H](C)CO)C[C@@H](C)[C@H](CN(C)Cc2ccc(Cl)c(Cl)c2)O3)cc1	59.3	0.2	-16.3
C[C@H]1CN([C@@H](C)CO)C(=O)Cc2cc(NC(=O)CCCN(C)C)ccc2O[C@@H]1CN(C)Cc1ccc(Oc2ccccc2)cc1	24.6	-5.3	47.2
COc1cc([C@@H](O)[C@@H](CO[C@@H]2O[C@H](CO)[C@@H](O)[C@H](O)[C@H]2O)Oc2ccc(/C=C/CO)cc2OC)ccc1O	5.0	2.5	9.2
C[C@@H]1CN([C@H](C)CO)C(=O)Cc2cc(NS(C)(=O)=O)ccc2O[C@@H]1CN(C)Cc1ccc(Cl)c(Cl)c1	23.5	-5.5	46.5
Cc1c(Br)c([N+](=O)[O-])nn1CC(=O)Nc1cc(F)ccc1F	3.0	-12.4	.
COC(=O)c1ccc(COc2ccc3c(C)cc(=O)oc3c2)o1	48.2	-74.5	.
O=c1c2c3c(sc2nc(SCc2nc(-c4cccs4)no2)n1-c1ccccc1)CCCC3	6.6	-1.9	.
Cc1cc(C(=O)Nc2cccc3c2O[C@H](CN(C)Cc2ccc(C(=O)Nc4ccccc4N)cc2)[C@H](C)CN([C@@H](C)CO)C3=O)n(C)n1	128.0*	5.3	.
Cn1c(SCC(=O)n2c3c(c4ccccc42)CCCC3)nnc1-c1cccc([N+](=O)[O-])c1	-20.8	-13.6	.
COc1ccc(-c2coc3c(OC)c(OC)ccc3c2=O)cc1	19.4	-31.1	21.6
COC(=O)c1cccc2oc3cc(CO)cc(O)c3c(=O)c12	70.7	-0.9	-22.6
C[C@H](CO)N1C[C@H](C)[C@H](CN(C)S(=O)(=O)c2ccc(Cl)cc2)Oc2c(NC(=O)c3ccncc3)cccc2C1=O	34.4	-10.2	110.7*
O=C(CN1C(=O)C2C3CC(c4ccccc4)C(C3)C2C1=O)Nc1cccc([N+](=O)[O-])c1 (stereo unspecified)	64.2	45.6	.
CSc1ccccc1NC(=O)CN(c1ccc(Cl)cc1)S(C)(=O)=O	4.6	-12.2	.
CCn1c(SCC(=O)c2cccc([N+](=O)[O-])c2)nnc1-c1cccnc1	4.8	-6.4	.
O=C(Nc1sc2c(c1C(=O)NCc1ccco1)CCC2)c1sc2ccccc2c1Cl	21.7	-29.2	.
CCc1cccc(C)c1NC(=O)CSc1nnc(-c2ccncc2)n1-c1ccc(C)cc1	7.5	3.6	.
Cc1ccnc(SCC(=O)Nc2ccc(Br)cc2F)n1	12.0	-17.4	.
C[C@@H]1CN([C@H](C)CO)C(=O)Cc2cc(NC(=O)C3CCCCC3)ccc2O[C@@H]1CN(C)Cc1ccc(Cl)c(Cl)c1	114.2*	25.6	33.4
CC1(C)CC[C@@]2(C(=O)O[C@@H]3O[C@H](CO)[C@@H](O)[C@H](O)[C@H]3O)C(C1)C1=CCC3[C@@]4(C)CC[C@@H](O[C@@H]5O[C@H](CO)[C@@H](O)[C@H](O)[C@H]5O[C@@H]5O[C@H](CO)[C@@H](O)[C@H](O)[C@H]5O)C(C)(C)C4CC[C@@]3(C)[C@]1(C)C[C@H]2O (stereo partly specified)	6.8	-4.5	-38.8
C[C@@H]1CN([C@@H](C)CO)C(=O)c2cc(NC(=O)Cc3cn(C)c4ccccc34)ccc2O[C@@H]1CN(C)Cc1ccc(Cl)c(Cl)c1	92.1*	39.7	.
C[C@H](CO)N1C[C@H](C)[C@H](CN(C)Cc2ccc3c(c2)OCO3)Oc2ccc(NC(=O)Nc3ccc(F)cc3)cc2C1=O	88.9*	-12.2	31.2
CC(C)NC(=O)Nc1ccc2c(c1)CC(=O)N([C@H](C)CO)C[C@H](C)[C@H](CN(C)Cc1ccc(-c3ccccc3)cc1)O2	42.1	-0.2	-18.3
COc1ccc(CN(C)C[C@H]2Oc3ccc(NC(=O)Nc4ccc(C(F)(F)F)cc4)cc3CC(=O)N([C@H](C)CO)C[C@H]2C)cc1	127.0*	52.1	12.4
CC1/C(=N/O)C[C@@H]2C[C@H]1C2(C)C (stereo partly specified)	15.3	-4.9	-27.0
SMILES	NOMO-1 viab	MITF inhib	Shh pathway inh
C[C@@H]1CN([C@H](C)CO)C(=O)c2cccc(N(C)C)c2O[C@@H]1CN(C)Cc1ccc(C(=O)Nc2ccccc2N)cc1	126.9*	4.7	.
CCN(CC)CCCn1c(-c2ccc(C)cc2)cn2c3ccccc3nc12	10.3	5.2	.
COc1ccc(CN(C)C[C@H]2OCCCC[C@@H](C)Oc3ccc(NS(=O)(=O)c4ccc(C)cc4)cc3C(=O)N([C@H](C)CO)C[C@@H]2C)cc1	22.2	0.7	65.0*
Cc1ccc(S(=O)(=O)Nc2ccc3c(c2)C(=O)N([C@H](C)CO)C[C@@H](C)[C@H](CN(C)Cc2ccc(-c4ccccc4)cc2)O3)cc1	110.9*	16.0	-17.4
C[C@@H]1CN([C@@H](C)CO)C(=O)c2cc(NC(=O)Nc3ccc(C(F)(F)F)cc3)ccc2O[C@@H]1CN(C)S(=O)(=O)c1ccc(Cl)cc1	7.7	14.9	4.5
Clc1ccc(-n2c(SCc3nc4ccccc4s3)nnc2-c2cccs2)cc1	29.7	27.2	.
COC(=O)C1=C(Nc2ccc(F)cc2F)CSC1	-1.4	-26.7	-0.9
CNC(=O)CSCc1ccc(Br)cc1	18.4	-30.5	-57.1
Cc1cc(C)c(NC(=O)CN(C)S(=O)(=O)c2ccc(Br)cc2)c(C)c1	50.5	4.3	.
CCc1ccccc1NC(=O)CSc1nnc(-c2cccc(OC)c2)n1C	14.6	-0.8	.
C[C@H](CO)N1C[C@H](C)[C@H](CN(C)CC2CCCCC2)Oc2ccc(NS(=O)(=O)c3ccc(Cl)cc3)cc2CC1=O	97.4*	-10.8	40.7
COc1ccc(NC(=O)Nc2ccc3c(c2)CC(=O)N([C@@H](C)CO)C[C@H](C)[C@@H](CN(C)S(=O)(=O)c2ccc(F)cc2)O3)cc1	-9.3	-8.5	.
COc1ccc(CN(C)C[C@@H]2Oc3ccc(NC(=O)Nc4cccc5ccccc45)cc3C(=O)N([C@@H](C)CO)C[C@@H]2C)cc1	34.4	14.9	.
COc1cc(SC)ccc1C(=O)NC1CC1	25.2	-1.0	36.5
COc1ccc(C(=O)Oc2c(S(=O)(=O)c3ccccc3)c(C)nn2-c2ccccc2)cc1	116.2*	4.3	.
CCOC(=O)N1CCc2c(sc3ncn(Cc4ccc(Cl)cc4)c(=O)c23)C1	51.3	39.7	95.1*
CC1(C)CC(NC(=O)C(=O)NCC2COc3ccccc3O2)CC(C)(C)N1 (stereo unspecified)	-23.6	-18.5	.
COC(=O)c1ccc(C(=O)OC)cc1	20.3	-8.7	-9.1
C[C@@H]1CN([C@@H](C)CO)C(=O)c2cc(NC(=O)Nc3ccc(C(F)(F)F)cc3)ccc2O[C@H]1CN(C)C(=O)Nc1ccc(C(F)(F)F)cc1	104.7*	47.0	10.2
Cc1ccccc1-c1noc(CCC(=O)Nc2ccc(Cl)cc2)n1	-17.8	6.2	.
COc1ccc(S(=O)(=O)Nc2ccc3c(c2)C(=O)N([C@H](C)CO)C[C@@H](C)[C@H](CN(C)Cc2ccc(Oc4ccccc4)cc2)O3)cc1	105.2*	36.8	-0.3
COc1ccc(CN(C)C[C@H]2Oc3ccc(NS(=O)(=O)c4ccccc4)cc3C(=O)N([C@@H](C)CO)C[C@@H]2C)cc1	10.6	-7.9	.
Cc1ccc(S(=O)(=O)N(C)C[C@@H]2Oc3c(NC(=O)NC4CCCCC4)cccc3C(=O)N([C@H](C)CO)C[C@@H]2C)cc1	90.8*	42.6	106.6*
CCOC(=O)c1cnc(N2CCOCC2)nc1N	13.1	-10.0	-80.9
CCOc1ccc(OCC)c(S(=O)(=O)NC2CC(C)(C)NC(C)(C)C2)c1	2.9	0.7	.
COc1ccc(CN2C(=O)C(O)(CC(=O)c3ccco3)c3ccccc32)cc1OC (stereo unspecified)	118.2*	0.7	.
COc1ccc(C2CC(=O)c3c(O)cc(O[C@@H]4O[C@H](CO[C@@H]5O[C@@H](C)[C@H](O)[C@@H](O)[C@H]5O)[C@@H](O)[C@H](O)[C@H]4O)cc3O2)cc1 (stereo partly specified)	12.3	-10.2	-30.4
